The structures appear in SMILES notation. Values joined by “and” are separate entries in the source; they are usually repeats but may differ in a detail not shown here. Equal entries are not always repeated. Active and inactive are the calls of the source. Rule for the calls: active = hit-call score of the fitted dose curve at least 0.9, where 1 is the maximum; inactive = score below 0.9.

Read-out in the first test: TIMP metallopeptidase inhibitor 1 (TIMP1), TIMP1 (gene 7076)
Put plainly: BSK_MyoF_TIMP1: BioMAP Diversity Plus: MyoF Assay for TIMP metallopeptidase inhibitor 1 (TIMP1) Biomarker Activity (AID 2284269). As to conditions: primary human lung fibroblasts. The essentials: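 ELISA quantified TIMP-1 levels after 24 h dosing of primary human lung fibroblasts, with DMSO as baseline. Parallel SRB total protein staining (0.1% SRB after TCA fixation, 560 nm) flagged overt cytotoxicity.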
For the compound `COP(=O)(O)OC`, the outcome was inactive.

Regarding `CCCCC(CC)COC(=O)c1c(Br)c(Br)c(Br)c(Br)c1C(=O)OCC(CC)CCCC` (stereo unspecified), the result was inactive.

Take `O=c1ssc(Cl)c1Cl`: the AC50 was 7.43 µM (active).

Turning to `OCC(F)(F)OC(F)(F)C(F)(F)OC(F)(F)C(F)(F)OC(F)(F)F`, the AC50 was 22.3 µM (active) and 27.8 µM (active).

`ClC(Cl)=C(c1ccc(Cl)cc1)c1ccccc1Cl`: the AC50 is 5.76 µM (active).

As for `O=C(O)C(F)(F)OC(F)(F)C(F)(F)OC(F)(F)C(=O)O`, the outcome was inactive.

In the case of `C=CC(=O)OCC(CC)(COC(=O)C=C)COC(=O)C=C`, the AC50 was 9.61 µM (active).

Consider `COP(N)(=S)OC`, for which the result was inactive.

As to `O=S1(=O)OCC2C(CO1)C1(Cl)C(Cl)=C(Cl)C2(Cl)C1(Cl)Cl` (stereo unspecified), the outcome was inactive.

For the compound `Cc1c([N+](=O)[O-])cc2c(c1[N+](=O)[O-])C(C)(C)CC2(C)C`, the outcome was inactive.

Turning to `N#Cc1cc([N+](=O)[O-])ccc1N`, the result was inactive.

Regarding `CC(Cl)CN(C)C` (stereo unspecified), the result was inactive.

With `CCOP(=S)(NC(C)C)Oc1ccccc1C(=O)OC(C)C` (stereo unspecified), the result was inactive.

`O=P(OCC(Br)CBr)(OCC(Br)CBr)OCC(Br)CBr` (stereo unspecified): the outcome was inactive.

As to `CC(O)C(F)(F)C(F)(F)F` (stereo unspecified), the result was inactive.

Regarding `OCC(F)(F)OC(F)(F)C(F)(F)OC(F)(F)CO`, the outcome was inactive.

On to `O=C(O)C=CC(F)(C(F)(F)F)C(F)(F)F`, for which the outcome was inactive.

Read-out in the next test: Matrix Metallopeptidase 1 (MMP1), MMP1 (gene 4312)
The test is described as follows: BSK_BF4T_MMP1: BioMAP Diversity Plus: BF4T Assay for Matrix Metallopeptidase 1 (MMP1) Biomarker Activity (AID 2284270). Conditions: primary human bronchial epithelial cells with fibroblasts. The essentials:
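Co-culture of human bronchial epithelial cells and dermal fibroblasts; MMP-1 levels measured by ELISA 24 hours after chemical dosing, relative to DMSO. Cytotoxicity checked in parallel cultures by SRB total-protein staining.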
Turning to `O=S(=O)(F)C(F)(F)C(F)(F)C(F)(F)C(F)(F)C(F)(F)C(F)(F)C(F)(F)C(F)(F)F`, the outcome was inactive.

In the case of `FC(F)(F)C(F)(C(F)(F)F)C(F)(F)C(F)(F)CC1CO1` (stereo unspecified), the outcome was inactive.

Take `O=C(O)C(F)(F)C(F)(F)C(=O)O`: the result was inactive.

`OCC(F)(F)OC(F)(F)C(F)(F)OC(F)(F)C(F)(F)OC(F)(F)CO`: the result was inactive.

In the case of `NC(=O)C(F)(F)C(F)(F)F`, the outcome was inactive.

On to `COC(=O)C(F)(F)C(F)(F)OC(F)(C(F)(F)F)C(F)(F)OC(F)=C(F)F` (stereo unspecified), for which the outcome was inactive.

As to `C=CC(=O)OCC(F)(F)C(F)F`, the result was inactive.

Turning to `O=C(O)C(F)(OC(F)(F)C(F)(F)C(F)(F)F)C(F)(F)F` (stereo unspecified), the result was inactive.

Turning to `O=C(O)C(F)(F)OC(F)(F)C(F)(F)OC(F)(F)F`, the result was inactive.

`OCC(F)(F)OC(F)(F)C(F)(F)OC(F)(F)C(F)(F)OC(F)(F)F`: the result was inactive.

`O=C(O)C(F)(F)OC(F)(F)C(F)(F)OC(F)(F)C(=O)O`: the outcome was inactive.

As for `CC(O)C(F)(F)C(F)(F)F` (stereo unspecified), the result was inactive.

`OCC(F)(F)OC(F)(F)C(F)(F)OC(F)(F)CO`: the outcome was inactive.

With `O=C(O)C=CC(F)(C(F)(F)F)C(F)(F)F`, the result was inactive.

The AC50 is the midpoint of the concentration-response curve, whichever way the signal moves.
